{"source": "PubChem BioAssay AID2314", "about": "(National Center for Advancing Translational Sciences (NCATS), 2010)", "note": "Where “and” joins values, the source holds several entries; their conditions need not be identical. Identical values can stand only once. Screen size: about 300,000 compounds; about 37,000 (12%) were called active. What follows is part of a selection rich in actives, with near analogues and random picks from the rest. Unmarked numbers belong to inactive results. Rule as the data show it: active = max response mostly above about 13% (no sharp cut-off); inactive = mostly below about 14%."}
{"experiment": "Cycloheximide Counterscreen for Small Molecule Inhibitors of Shiga Toxin; also: read at 38.3 µM for the half of the compounds with a filed dose; 0% is about no effect", "conditions": "cell reporter, cycloheximide protein synthesis inhibition counterscreen; hits give high values"}
{"compound": "O=C(NC(Cc1ccccc1)C(=O)O)/C(=C\\c1ccccc1)NC(=O)c1ccco1", "note": "(stereo not drawn)", "max response": "-3.05%"}
{"compound": "CC(Sc1nnnn1C)C(=O)NC(=O)NC1CCCCC1", "note": "(stereo not drawn)", "max response": "0.707%"}
{"compound": "O=C(NCc1ccccc1Cl)C1CCN(S(=O)(=O)c2cccc3nonc23)CC1", "max response": "7.56%"}
{"compound": "COc1cc(Cl)c(C)cc1NC(=O)[C@@H]1CCCN1C(=O)c1cccs1", "max response": "-0.643%"}
{"compound": "COc1ccc(-n2ncc3c(N4CCCc5ccccc54)ncnc32)cc1", "max response": "44.9% (active)"}
{"compound": "Cc1ccc(C2=N/C(=C\\c3ccc(OS(=O)(=O)c4ccc(C)cc4)cc3)C(=O)O2)cc1", "max response": "0.746%"}
{"compound": "CCOC(=O)CN(C(=O)COc1nc(C)cc(C)c1C#N)c1ccc(Cl)cc1", "max response": "1.33%"}
{"compound": "O=C(CSc1nc(C2CC2)nc2ccccc12)Nc1ccc2c(c1)OCCO2", "max response": "1.1%"}
{"compound": "O=C(NCc1ccccc1)C1=C[C@H](C2CC2)C[C@H](OCc2ccc(CO)cc2)O1", "max response": "-2.61%"}
{"compound": "COC(=O)CCCC1=CC2=C(c3ccccc3)C(=O)C(C)(OC(=O)C3CCCC3)C(=O)C2=CN1c1ccc(OC)cc1", "note": "(stereo not drawn)", "max response": "-2.86%"}
{"compound": "O=C(Nc1cccc(S(=O)(=O)N2CCCCC2)c1)c1ccc2c(c1)OCO2", "max response": "-2.46%"}
{"compound": "CCc1nc2sc(C(=O)O)c(N)c2c2c1CCCC2", "max response": "-1.77%"}
{"compound": "COc1ccc(C2=Nc3cc(C)ccc3OC2)cc1", "max response": "33.1% (active)"}
{"compound": "COC(=O)c1cccc(N(C(=O)c2ccco2)C(C(=O)NC2CCCC2)c2ccco2)c1", "note": "(stereo not drawn)", "max response": "-1.82%"}
{"compound": "CN1CCN(Cc2nc3cc(NC(=O)COc4ccc([N+](=O)[O-])cc4)ccc3n2C)CC1", "max response": "-3.77%"}
{"compound": "O=C(Nc1ccccc1F)c1ccccc1-c1ccccc1", "max response": "-1.34%"}
{"compound": "COC(=O)CCC(=O)N1CCCC(CO)(Cc2ccccc2)C1", "note": "(stereo not drawn)", "max response": "32.1% (active)"}
{"compound": "O=C(Cn1c(COc2ccccc2)nc2ccccc21)Nc1cc(Cl)c(Cl)cc1Cl", "max response": "6.88%"}
{"compound": "Cc1ccsc1/C=N/NC(=O)Cc1cc(=O)[nH][nH]1", "max response": "4.08%"}
{"compound": "CCc1ccccc1NC(=O)CSc1nnc([C@@H](NC(=O)OC(C)(C)C)C(C)CC)o1", "note": "(stereo partly drawn)", "max response": "-3.76%"}
{"compound": "CCc1ccc(NC(=O)NC(C)c2ccc3c(c2)OCO3)cc1", "note": "(stereo not drawn)", "max response": "0.596%"}
{"compound": "O=S(=O)(c1cccc(S(=O)(=O)N2CCC(n3nnc4ccccc43)CC2)c1)N1CCCCC1", "max response": "-11.1%"}
{"compound": "Cc1ccc(CNC(=O)Cn2c(=O)c3sccc3n(Cc3cccc([N+](=O)[O-])c3)c2=O)cc1", "max response": "3.82%"}
{"compound": "Cc1ccccc1NC(=O)c1ccc(COc2ccc3c(C)cc(=O)oc3c2)cc1", "max response": "-0.998%"}
{"compound": "O=C(CN1CCN(c2ccc(F)cc2)CC1)Nc1cccc(C(F)(F)F)c1", "max response": "11.8%"}
{"compound": "O=C(CN1CCN(S(=O)(=O)c2ccc(F)cc2)CC1)NC1CC1", "max response": "1.9%"}
{"compound": "O=C(Nc1ccc(Cl)cn1)c1ccc2c(c1)OCCO2", "max response": "37.5% (active)"}
{"compound": "O=C(NCc1ccc(Cl)cc1)C1CCN(S(=O)(=O)c2cccs2)CC1", "max response": "-3.46%"}
{"compound": "Cc1ccc(C(=O)CCC(=O)N(C)CC(=O)Nc2c(Cl)cccc2Cl)cc1", "max response": "1.06%"}
{"compound": "COC(=O)[C@]1(S(=O)(=O)c2ccccc2)C[C@@H]2ON=C(c3ccc(OC)cc3)[C@@H]2C1", "max response": "12.7%"}
{"compound": "Cc1ccc(-c2cc(=O)c3ccc(F)cc3[nH]2)cc1", "max response": "6.8% (active)"}
{"compound": "CC(=O)Nc1ccc(N2CCOCC2)c(C(=O)Nc2cccc(C)c2)c1", "max response": "-4.06%"}
{"compound": "Cc1ccc(CNC(=O)C2(C(F)(F)F)C/C(=C\\Cc3ccccc3)CCCO2)o1", "note": "(stereo not drawn)", "max response": "-3.33% and -3.22%"}
{"compound": "Cc1ccc(-c2csc(N(Cc3ccco3)C(=O)c3cccs3)n2)cc1", "max response": "16.7% (active)"}
{"compound": "O=c1c(-c2ccccc2)cnc2n1CCS2", "max response": "-4.67%"}
{"compound": "COc1ccccc1N1CCN(C(=O)c2ccc(NC3=NC4CS(=O)(=O)CC4S3)cc2)CC1", "note": "(stereo not drawn)", "max response": "6.59%"}
{"compound": "O=C(Nc1ccc(C2CC2(Cl)Cl)cc1)c1cccc([N+](=O)[O-])c1", "note": "(stereo not drawn)", "max response": "40.2% (active)"}
{"compound": "CCOc1cccc(/C=N/N2C(=O)CSC2=S)c1O", "max response": "13.3% (active)"}
{"compound": "CCOc1ccc(C(C(=O)NCCOC)N(CCOC)C(=O)CCC(=O)Nc2ccccn2)cc1", "note": "(stereo not drawn)", "max response": "1.47%"}
{"compound": "Cc1ccc2c(C)c(C(=O)N3CCC(N4CCC(C(=O)NC5CC5)CC4)CC3)oc2c1", "max response": "0.384%"}
{"compound": "COc1ccc(OC)c(Cc2nnc(CCC(=O)NC3CCCC3)o2)c1", "max response": "18.4% (active)"}
{"compound": "CCN(CC)S(=O)(=O)c1ccc(N2CCOCC2)c(NC(=O)C2CSC3(C)CCC(=O)N23)c1", "note": "(stereo not drawn)", "max response": "10.5%"}
{"compound": "CCOC(=O)C(=O)Nc1nc(-c2ccccc2)c(CC)s1", "max response": "-3.08%"}
{"compound": "O=C(O)CCCC(=O)N1N=C(c2ccco2)CC1c1ccco1", "note": "(stereo not drawn)", "max response": "-3.77%"}
{"compound": "O=C(N/N=C/c1c(O)n(C2CC2)c(=S)[nH]c1=O)c1ccccc1Cl", "max response": "19.5% (active)"}
{"compound": "CN(C(=O)c1cccc(OC2CCN(S(=O)(=O)N(C)C)CC2)c1)C1CCOC1", "note": "(stereo not drawn)", "max response": "16.6%"}
{"compound": "COc1ccc(C)cc1S(=O)(=O)NCCc1ccccc1", "max response": "-1.77%"}
{"compound": "CCCCOC(=O)Nc1nccs1", "max response": "18.8%"}
{"compound": "COC(=O)c1ccc(-c2noc(CN(Cc3ccccn3)CC3CCCO3)n2)cc1", "note": "(stereo not drawn)", "max response": "-2.22%"}
{"compound": "COC(=O)c1cccc(C(=O)N2CCC(CCC(=O)NCc3ccc(F)cc3)CC2)c1", "max response": "-0.695%"}
{"compound": "CC(=O)N1CCSc2ccc(S(=O)(=O)N3CCC(C)CC3)cc21", "max response": "11.3%"}
{"compound": "CCS(=O)(=O)C1=NSC2=NC(=O)/C(=C\\c3ccc(OS(=O)(=O)c4ccccc4)cc3)C(=N)N21", "max response": "23.1% (active)"}
{"compound": "COc1ccccc1S(=O)(=O)c1c(C)cc(C)[nH]c1=O", "max response": "-6.18%"}
{"compound": "C=CCNc1nc(Nc2ccc(Cl)cc2)nc(OC)n1", "max response": "35.6% (active)"}
{"compound": "CCOc1ccc(-n2c(SCC(=O)OC)nc3sc4c(c3c2=O)CCN(C)C4)cc1", "max response": "-9.49%"}
{"compound": "CCCN(CCC)S(=O)(=O)c1ccc(C(=O)N2CC3CCC(CC3)C2)cc1", "max response": "-1.36%"}
{"compound": "COc1cc(CO)c(C2(CO)CCCC2)cc1OC", "max response": "-4.97%"}
{"compound": "[O-][n+]1onc2c1CCc1[nH]c(-c3ccccc3)nc1-2", "max response": "-2.38%"}
{"compound": "S=C(c1ccccc1)N1CCCC1", "max response": "-0.586%"}
{"compound": "COc1ccc(N2CCN(C(=O)Cn3cnc4sc(C)c(S(=O)(=O)N5CCOCC5)c4c3=O)CC2)cc1", "max response": "-2.13%"}
{"compound": "CCc1ccc(-c2nnn(Cc3nc4ccccc4s3)n2)cc1", "max response": "38.7% (active)"}
{"compound": "COCC1CCCN(Cc2nc(-c3ccc4c(c3)OCO4)no2)C1", "note": "(stereo not drawn)", "max response": "42.1% (active)"}
{"compound": "Clc1c(OCCCn2ccnc2)ccc2ccccc12", "max response": "20.6% (active)"}
{"compound": "CC1=CCC2C(=O)N(c3cccc(C(=O)NC(C)c4ccccc4)c3)C(=O)C2C1", "note": "(stereo not drawn)", "max response": "-2.5%"}
{"compound": "COc1ccc(OC)c(-c2csc(NC(=O)C3=NNC(=O)CC3)n2)c1", "max response": "9%"}
{"compound": "CC(C)NC(=O)C(=O)N/N=C/c1ccco1", "max response": "6.82%"}
{"compound": "Cc1ccc(-n2c(Cc3cccs3)nnc2SCC(=O)OC(C)C)cc1", "max response": "18.3%"}
{"compound": "Cc1ccc(C2=C/C(=C\\c3cccnc3)C(=O)O2)cc1", "max response": "-1.01%"}
{"compound": "O=c1c2cc(Br)ccc2nc(-c2cccc(Cl)c2)n1O", "max response": "-6.07%"}
{"compound": "COc1ccc(-n2cnnc2SCC(=O)Nc2cccc(S(N)(=O)=O)c2)cc1", "max response": "-5.17%"}
{"compound": "COC(=O)CNC(=O)c1cc(-c2ccncc2)nc2ccccc12", "max response": "7.25%"}
{"compound": "Cc1ccccc1N1CC(C(=O)Nc2nnc(SCCC3OCCO3)s2)CC1=O", "note": "(stereo not drawn)", "max response": "0.819%"}
{"compound": "O=C(Nc1nnc(C2COc3ccccc3O2)o1)c1ccc(F)cc1", "note": "(stereo not drawn)", "max response": "1.61%"}
{"compound": "O=C(NCc1ccco1)c1nc(-c2ccccc2)n(-c2ccccc2)n1", "max response": "-1.99%"}
{"compound": "Cc1cccc(NC(=O)c2nc(S(=O)(=O)Cc3ccccc3)ncc2Cl)c1", "max response": "29% (active)"}
{"compound": "Cc1occc(=O)c1OCc1ccc(F)cc1", "max response": "5.09%"}
{"compound": "COCCNC(=O)c1ccc(S(=O)(=O)c2ccc(Cl)cc2)c(NC(C)=O)c1", "max response": "-7.19%"}
{"compound": "CC(=O)Cc1nsc(NC(=O)c2ccc(COc3ccc(C)cc3)o2)n1", "max response": "4.45%"}
{"compound": "COc1ccc(NS(=O)(=O)c2ccc(O)c(C(=O)OCC(=O)NC3CCCCC3)c2)cc1", "max response": "0.885%"}
{"compound": "Cc1ccc(C(=O)N/C(=C\\c2ccc(F)cc2)C(=O)NCCN2CCOCC2)cc1", "max response": "-2.99%"}
{"compound": "Cc1nc2ccc(S(=O)(=O)N(C)CC(=O)NC(C)c3ccccc3)cc2s1", "note": "(stereo not drawn)", "max response": "-0.483%"}
{"compound": "COc1ccc(CC(NC(C)=O)C(=O)NC2CCN(C(=O)C3CC3)CC2)cc1OC", "note": "(stereo not drawn)", "max response": "-7.16%"}
{"compound": "COc1ccc(COC(=O)c2n[nH]c3ccccc23)cc1F", "max response": "67% (active)"}
{"compound": "O=C(NC(c1ccccc1)c1ccccc1)N1CCN(CCO)CC1", "max response": "-1.21%"}
{"compound": "CC1CCN(C(=S)NC2CC3CCC2C3)CC1", "note": "(stereo not drawn)", "max response": "-2.5%"}
{"compound": "CC(NC(=O)C(C)(C)C)C(c1cccs1)N1CCN(Cc2ccccc2)CC1", "note": "(stereo not drawn)", "max response": "1.72%"}
{"compound": "O=c1c(-c2ccccc2)coc2c(CN3CCOCC3)c(O)ccc12", "max response": "5.61%"}
{"compound": "O=C1C2C3C=CC(C4CC34)C2C(=O)N1c1nccs1", "note": "(stereo not drawn)", "max response": "-4.99%"}
{"compound": "CC(C)OCCCNC(=O)CNC(=O)c1cccs1", "max response": "-3.03%"}
{"compound": "O=C(Cc1ccc(S(=O)(=O)N2CCOCC2)s1)NCCC(c1ccccc1)c1ccccc1", "max response": "-2.5%"}
{"compound": "CC(=O)Nc1ccc(S(=O)(=O)N2CCN(C3CCCCCCC3)CC2)cc1", "max response": "-5.2%"}
{"compound": "O=C(Nc1nnc(-c2ccccc2)o1)c1cc(-c2cccs2)nc2ccccc12", "max response": "-2.91%"}
{"compound": "Cc1ccc2nc(SCc3cn4c(C)cc(C)nc4n3)[nH]c2c1", "max response": "-4.98%"}
